# Only some compounds are listed: those with a hit (about 2.4% of all), similar ones and a draw of the others.
# D2 PAM-1 = positively modulates the human D2 dopamine receptor allosterically; P14416; HEK293 T-REx D2, calcium flux, EC20 dopamine potentiation; potentiation, % at 10 µM; 0.34% of 340,000 active; AID 485347;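 active = potentiation over 3 SD above the plate norm, cut at about 30% in these data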; also: 0% is about no effect
# Target sequence (P14416 whole entry, looked up): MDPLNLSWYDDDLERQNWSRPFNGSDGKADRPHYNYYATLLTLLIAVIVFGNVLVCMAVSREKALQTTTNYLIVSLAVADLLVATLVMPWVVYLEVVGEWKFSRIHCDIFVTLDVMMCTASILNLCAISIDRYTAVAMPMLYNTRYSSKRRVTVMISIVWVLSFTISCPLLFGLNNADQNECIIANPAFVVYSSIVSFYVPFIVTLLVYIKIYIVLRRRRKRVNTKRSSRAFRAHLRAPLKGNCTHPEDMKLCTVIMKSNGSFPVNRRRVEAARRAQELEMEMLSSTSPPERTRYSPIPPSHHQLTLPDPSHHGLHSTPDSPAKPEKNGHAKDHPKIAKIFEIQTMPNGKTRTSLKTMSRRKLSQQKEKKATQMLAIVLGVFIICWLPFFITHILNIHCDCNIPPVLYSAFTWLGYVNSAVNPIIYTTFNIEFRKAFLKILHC
#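 Cells plated with tetracycline inducer and held overnight at 30 C; calcium dye loaded 30–90 min at room temperature; baseline taken, compound added and read 180 s; EC20 dopamine then added and read 180 s.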
# D2 PAM-2 = potentiates the human D2 dopamine receptor allosterically. potentiation, % (concentration not given with the values). P14416. DiscoveRx D2 beta-arrestin cells, luminescence, 90 min; 100% = 57 uM dopamine signal. 0.23% of 360,000 active. AID 624464; in the data active = potentiation above about 50%; inconclusive = mostly about 30% to 49%
#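 D2 cells co-treated with compound plus 50 nM dopamine (EC20) for 90 min at 37 deg C to detect potentiation. Beta-arrestin recruitment was read as enzyme-fragment luminescence after 1 h at ambient temperature. Full response was set by 57 uM dopamine.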
# D2 antagonist = D2 dopamine receptor (human) antagonism | P14416 | inhibition, % at 10 µM | HEK293 TREx D2 cells, calcium flux, dopamine EC80 | 2% of 340,000 active; in the data active = inhibition above about 30%; inactive = below that, where a call was filed; also: 0% is about no effect
#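 Inhibition of EC80 dopamine-driven calcium flux, recorded kinetically, defines activity here; cells are a tetracycline-induced HEK293 T-REx line expressing force-coupled D2.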
# D2 ag-1 = agonists of human D2 dopamine receptor; 0.53% of 340,000 active; HEK293 T-REx D2 cells, calcium flux agonist mode; activation, % at 2 µM; P14416; AID 485358;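 active = activation over 3 SD above normal in the single-dose calcium agonist read, cut at about 30% in these data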; also: 0% is about no effect
#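 Tetracycline-induced HEK293 Trex cells with D2 receptor force-coupled to calcium signaling, plated overnight at 30 C and loaded with no-wash calcium dye. Calcium flux read kinetically for 180 s after compound addition; responses flag agonists.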
# D2 ag-2 = human D2 receptor agonism in beta-arrestin assay; P14416; DiscoveRx PathHunter D2 beta-arrestin, luminescence, 90 min; 100% = 57 uM dopamine signal; activation, % (concentration not given with the values); 0.084% of 360,000 active; AID 624465; in the data active = activation above about 40%; inconclusive = between about 15% and that limit
#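 Agonist mode: compounds alone added to overnight-plated D2 PathHunter cells for 90 min at 37 C, with 57 uM final dopamine (EC100) defining full response. Beta-arrestin recruitment detected by chemiluminescent reagent, read after 1 h at ambient temperature.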
# Active calls of the source: *; ? = inconclusive; · = no result shown; ! = not confirmed by another sample.
SMILES,D2 PAM-1,D2 PAM-2,D2 antagonist,D2 ag-1,D2 ag-2
CN1CCN(C2=Nc3ccccc3Oc3ccc(Cl)cc32)CC1,-31,-36,91*,-1,-6
O=C(Nc1ccc(S(=O)(=O)N2CCCC2)cc1)c1ccc(CN2CCc3ccccc3C2)cc1,-16,-36,64*,3,1
COc1ccccc1CCNC(=O)C(=O)NCC1OCCCN1S(=O)(=O)c1cc(C)ccc1C (stereo unspecified),-1,-11,34*,-1,-2
CCOC(=O)c1ccc(N2C(=O)c3[nH]nc(-c4ccc(OC)cc4)c3C2c2ccc(C)cc2)cc1 (stereo unspecified),17,·,·,0,·
Cc1cc(NC(=O)CCC(=O)N(Cc2ccco2)C2(C(=O)NC3CCCCC3)CCCCC2)no1,0,-7,-11,-1,-4
C/C=C(\C)C(=O)OC1[C@H](OC(C)=O)C2(CO)C(CC1(C)C)C1=CCC3C4(C)CCC(O[C@@H]5O[C@H](C(=O)O)[C@@H](O[C@@H]6O[C@H](CO)[C@@H](O)[C@H](O)[C@H]6O)[C@H](O)[C@H]5O[C@H]5O[C@H](CO)[C@@H](O)[C@H](O)[C@H]5O)[C@](C)(CO)C4CCC3(C)[C@]1(C)C[C@H]2O (stereo partly specified),·,-63,·,·,41*
Cc1cccc(NC(=S)N(CCCN2CCOCC2)Cc2ccccn2)c1,-6,-12,40*,1,-3
COc1ccccc1CNC(=O)C1CCN(Cc2nc(-c3ccc(OC)c(OC)c3)oc2C)CC1,13,·,·,-1,·
COC(=O)c1ccc(OCCN2CCCCCC2)cc1,-31,-22,55*,-1,4
COc1ccccc1N1CCN(CCc2n[nH]c(=S)n2-c2ccccc2)CC1,-22,-21,52*,0,2
CC1(C)S[C@@H]2[C@H](NC(=O)Cc3ccccc3)C(=O)N2[C@H]1C(=O)O,6,-12,33*!,1,-3
CN1CCN(C2CN(Cc3ccc(F)cc3)S(=O)(=O)C2)CC1 (stereo unspecified),·,-9,·,·,-2
CCOC(=O)c1ccc(N2C(=O)Cc3ccccc3C2=O)cc1,5,1,-8,1,-3
CC(C)=CCN1CCN(CCC2=C(C)CCCC2(C)C)CC1CCO (stereo unspecified),-17,-5,61*,0,-3
Cc1cc(C(=O)COC(=O)c2ccc3c(c2)NC(=O)CS3)c(C)n1CCc1ccc(Cl)cc1,14,6,63*,-1,2
CCOC(=O)c1ccc(NC(=S)N(CCCN2CCCC2)Cc2cccs2)cc1,-16,-25,9,4,-5
COc1cc(NC(=O)c2noc3c2CC(C)CC3)c(OC)cc1Cl (stereo unspecified),1,·,·,-1,·
Cc1cccc(NC2=NCC(=O)N2CCc2ccccc2)c1,2,-17,37*,2,-5
COc1ccc(C2=Nc3ccc(Br)cc3C(c3ccccc3)N2CC(=O)NN)cc1 (stereo unspecified),-26,-32,·,·,-2
CC1CCN(C(=O)CN2C(=O)C(=O)N(C)C2=O)c2ccccc2S1 (stereo unspecified),-3,-4,44*,1,-1
CCc1nnc(NC(=O)CN2C(=O)/C(=C/c3cc(OC)c(OC)c(OC)c3)SC2=S)s1,31*,-15,-5,1,-5
Brc1ccccc1OCCCCCN1CCOCC1,-15,-25,36*,0,1
COc1ccc(C(=O)CC2(O)C(=O)Nc3c(C)cccc32)c(OC)c1OC (stereo unspecified),-5,·,·,1,·
COc1ccc(C(=O)NC2CC3CCCC(C2)N3Cc2ccccc2)c(OC)c1 (stereo unspecified),-23,-1,86*,1,0
COC(=O)c1cnn(-c2ccc(C(=O)Nc3cccc(C(C)=O)c3)cc2)c1N,9,·,·,1,·
SMILES,D2 PAM-1,D2 PAM-2,D2 antagonist,D2 ag-1,D2 ag-2
COc1ccc(-c2cc3ccc(O)c(CN4CCOCC4)c3oc2=O)cc1OC,2,·,·,-2,·
O=C(NCc1cccs1)C1CCCN1C(=O)Nc1ccc(Cl)cc1 (stereo unspecified),-5,·,32*,1,·
COc1cccc(/C=C2\N=C(C3CCCCC3)OC2=O)c1OC,45*,-4,2,0,0
c1coc(CNC2CCCCC2)c1,32*,-2,-13,-1,-3
CN(CCCNC(=O)C1CCC(=O)N1Cc1ccccc1Cl)c1ccccc1 (stereo unspecified),-5,-5,10,0,0
COc1ccc(/C=C/C(=O)NCC(=O)N/N=C/c2cc(Br)ccc2OCc2ccccc2)cc1,-11,-11,-13,0,1
Cc1ccc(C(=O)CSc2ncc3c(n2)-c2ccccc2N(Cc2ccc(Cl)cc2)S3(=O)=O)cc1,-10,·,·,1,·
Cc1cc(=O)oc2c3c(cc(OCC(=O)NC(Cc4ccc(Cl)cc4)C(=O)O)c12)OC(C)(C)CC3 (stereo unspecified),-2,-6,36*,-1,4
O=C(NCC(F)(F)F)[C@H]1O[C@@H](n2ccc(=O)[nH]c2=O)[C@H](O)[C@@H]1O,·,-5,·,·,1
CCc1ccccc1NC(=O)/C(C#N)=C\c1ccc(Sc2ccccc2)o1,40*,-3,-6,0,-1
CC(C)CN1C(=O)c2ccc(C(=O)NCc3ccccn3)cc2C1=O,0,-6,4,1,-2
Cc1oc(-c2ccccc2F)nc1CN1CCC(C(=O)NCCC2=CCCCC2)CC1,2,-8,32*,6,-4
O=C(CN1C(=O)S/C(=C\c2ccc(F)cc2)C1=O)NC1C=CS(=O)(=O)C1 (stereo unspecified),0,-8,-12,0,-4
Cc1cc(C)c(C#N)c(SCS(=O)Cc2ccc(Cl)cc2)n1 (stereo unspecified),-8,-16,37*,0,0
COCCN(Cc1ccco1)C(=O)c1cc2c(Cl)nc3ccc(C)cc3c2s1,8,·,·,1,·
CC(=O)Nc1ccc(S(=O)(=O)N2CCN(c3cc(C(F)(F)F)ccn3)CC2)cc1,-7,-9,4,0,5
CCOc1ccc(NC(=O)CSc2nc3c(c(=O)[nH]2)CCCC3)cc1,2,·,·,4,·
c1ccc(-c2onc3cc4c(cc23)OCCO4)cc1,4,117*,-1,-1,?
Cn1c2ccccc2c2ncn(CCCN3CCOCC3)c(=O)c21,38*,-6,-1,0,-2
CC(C)Oc1ccc2ccccc2c1CNC[C@H]1O[C@@H](n2cnc(C(N)=O)n2)[C@H](O)[C@@H]1O,·,·,·,·,-2
COc1ccc2c(c1)CC(C1(O)C(=O)Nc3ccccc31)C2=O (stereo unspecified),-1,2,7,0,-2
O=S1(=O)C[C@@H](N2CCC(Cc3ccccc3)CC2)[C@H](COCc2ccccc2)N1,·,0,·,·,-11
COc1ccc(CNc2nc(NCc3ccc(OC)cc3)c3[nH]cnc3n2)cc1,4,18,42*,0,6
Cc1cc2nc3c(=O)n(CCc4ccccc4)c(=O)[nH]c3nc2cc1N,-8,18,-13,95*,8
Clc1cccc(N2CCN(CCNc3nc4ccccc4n4cnnc34)CC2)c1,-21,-16,42*,4,3
CCN(CC)Cc1c(NC(=O)c2ccc(OC)cc2)sc2c1CCCC2,2,·,·,-1,·
COc1ccc(-c2cc3nc(C)cc(N4CC(C)CC(C)C4)n3n2)cc1 (stereo unspecified),40*,-2,-16,0,-1
CC1(C)CC(=O)C2=C(C1)N(c1ccccc1)C(=O)C2(O)C(F)(F)F (stereo unspecified),1,-5,36*,0,-10
C=CCn1c(-c2csc(-c3ccccc3)n2)n[nH]c1=S,48*,-15,-27,0,-4
